# Several values for one entry are separate records, joined by “and”; a condition that tells them apart may be missing. Equal values may be shown once. Records with an inconclusive call do not appear. Where a call stands in place of a potency, no number is given. A structure can be active in one record and inactive in another. Activity calls are given as the source filed them. Calls follow the shape of the dose curve; as a rule, active = well fitted activation curve with a large enough effect in the repeat runs; inconclusive = weak or mixed curves; inactive = flat fitted curve, though single readings scatter.
# Test: A CellTox Green Cytotoxicity Assay to monitor cytotoxicity in HepG2 cells - 32 hour (AID 1224883); also: nearly all actives have a fitted effect of over 50% in size
# Details: CellTox Green fluorescence; series mostly up to 76.8 µM
# Procedure, shortened: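 Nonlytic assay: viable cells exclude the dye, so fluorescence scales with cell death. HepG2 at 600 cells/well, compounds added after 5 h, signal read across 40 h.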
# Potency is read from the fitted curve at half-maximal effect.
row,SMILES,Potency
1,Cc1cc(Cc2cc(C)cc(C(C)(C)C)c2O)c(O)c(C(C)(C)C)c1,43.9 µM (active) and 43.6 µM (active)
2,CCn1cc(C(=O)O)c(=O)c2cc(F)c(N3CCNC(C)C3)c(F)c21 (stereo unspecified),inactive
3,Nc1cc(Cl)c(-c2cc(Cl)c(N)cc2Cl)cc1Cl,17.4 µM (active) and 54.9 µM (active)
4,CCC(=O)/C=C/C1C(C)=CCCC1(C)C (stereo unspecified),inactive
5,NC12CC3CC(CC(C3)C1)C2,inactive
6,CC(C)CCOC(=O)c1ccc(N(C)C)cc1,inactive
7,CC(C)C(=O)c1c(C(C)C)nn2ccccc12,inactive
8,CC(=O)Nc1ccc(C(=O)CCl)cc1,inactive and 19.5 µM (active)
9,Cc1scc2c1N(C(=O)CN1CCN(C)CC1)c1ccccc1NC2=O,inactive
10,COC(=O)/C=C/c1ccccc1,inactive
11,CCc1cc(C(C)(C)C)c(O)c(C(C)(C)C)c1,inactive
12,COC(=O)c1cccc(C(=O)OC)c1,inactive and 24.5 µM (active)
13,O=C1OC2(c3ccc(O)cc3Oc3cc(O)ccc32)c2ccccc21,616 nM (active) and 301 nM (active)
14,CC1=C(C=O)C(C)(C)CC=C1,inactive
15,Nc1ccc2cc3ccccc3cc2c1,inactive
16,Cc1cc(C2(c3cc(C)c(O)cc3C)OS(=O)(=O)c3ccccc32)c(C)cc1O,inactive
17,CCN(CC)C(=S)SSC(=S)N(CC)CC,8.25 µM (active)
18,CC(=O)N[C@@H](CS)C(=O)O,inactive
19,c1ccc2cc3c(ccc4ccccc43)cc2c1,inactive

row,SMILES,Potency
1,COc1ccc(CCN2CCC(Nc3nc4ccccc4n3Cc3ccc(F)cc3)CC2)cc1,19.9 µM (active) and 9.52 µM (active)
2,c1ccc2c(c1)CCCC2C1=NCCN1 (stereo unspecified),inactive
3,CCn1c2ccccc2c2cc(N)ccc21,inactive
4,CC1COC(=O)O1 (stereo unspecified),inactive and 43.6 µM (active)
5,Cc1cccc([N+](=O)[O-])c1C(=O)O,inactive
6,CO[Si](OC)(OC)c1ccccc1,inactive
7,CCC(C)(Oc1ccc(C2(c3ccc(OC(C)(CC)C(=O)O)cc3)CCCCC2)cc1)C(=O)O (stereo unspecified),inactive
8,C#CC(C)(CC)OC(=O)c1ccccc1C(=O)O (stereo unspecified),inactive
9,O=C(OCc1ccccc1)c1ccc(O)cc1,49 µM (active) and inactive
10,NC(N)=NC(=O)Cc1c(Cl)cccc1Cl,inactive
11,O=Nc1ccc(Nc2ccccc2)cc1,49.2 µM (active) and 43.6 µM (active)
12,CCCCN(CCO)CCCC,inactive
13,C/C=C/c1ccc(OCC)c(O)c1,inactive
14,C=C(C)C(=O)O,inactive
15,COC(c1ccccc1)(c1ccccc1)[C@H](Oc1nc(C)cc(C)n1)C(=O)O,inactive
16,Nc1cc(S(=O)(=O)O)cc2cc(S(=O)(=O)O)cc(O)c12,inactive
17,CCOc1ccc2c(c1)C(C)=CC(C)(C)N2,inactive
18,c1ccc2n[nH]nc2c1,inactive
19,CCCNC(C)C(=O)Nc1ccccc1C (stereo unspecified),inactive

# Test: A CellTox Green Cytotoxicity Assay to monitor cytotoxicity in HEK293 cells - 8 hour (AID 1224884); also: nearly all actives have a fitted effect of over 35% in size
# Details: CellTox Green fluorescence; series mostly up to 76.8 µM
# Procedure, shortened: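 Seeding of HEK293 cells together with cytotoxicity dye preceded a 5 h incubation at 37 C/5% CO2. Test compounds in DMSO were then added and fluorescence monitored across 40 h.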
row,SMILES,Potency
1,Cc1cc(Cc2cc(C)cc(C(C)(C)C)c2O)c(O)c(C(C)(C)C)c1,49.2 µM (active) and inactive
2,CCn1cc(C(=O)O)c(=O)c2cc(F)c(N3CCNC(C)C3)c(F)c21 (stereo unspecified),inactive
3,Nc1cc(Cl)c(-c2cc(Cl)c(N)cc2Cl)cc1Cl,inactive
4,CCC(=O)/C=C/C1C(C)=CCCC1(C)C (stereo unspecified),39 µM (active) and inactive
5,NC12CC3CC(CC(C3)C1)C2,inactive
6,CC(C)CCOC(=O)c1ccc(N(C)C)cc1,inactive
7,CC(C)C(=O)c1c(C(C)C)nn2ccccc12,inactive
8,CC(=O)Nc1ccc(C(=O)CCl)cc1,inactive
9,Cc1scc2c1N(C(=O)CN1CCN(C)CC1)c1ccccc1NC2=O,inactive
10,COC(=O)/C=C/c1ccccc1,inactive and 34.7 µM (active)
11,CCc1cc(C(C)(C)C)c(O)c(C(C)(C)C)c1,inactive
12,COC(=O)c1cccc(C(=O)OC)c1,inactive and 43.6 µM (active)
13,O=C1OC2(c3ccc(O)cc3Oc3cc(O)ccc32)c2ccccc21,692 nM (active) and 848 nM (active)
14,CC1=C(C=O)C(C)(C)CC=C1,inactive
15,Nc1ccc2cc3ccccc3cc2c1,inactive
16,Cc1cc(C2(c3cc(C)c(O)cc3C)OS(=O)(=O)c3ccccc32)c(C)cc1O,inactive
17,CCN(CC)C(=S)SSC(=S)N(CC)CC,inactive and 56.2 µM (active)
18,CC(=O)N[C@@H](CS)C(=O)O,inactive
19,c1ccc2cc3c(ccc4ccccc43)cc2c1,inactive

row,SMILES,Potency
1,COc1ccc(CCN2CCC(Nc3nc4ccccc4n3Cc3ccc(F)cc3)CC2)cc1,44.6 µM (active) and 26.8 µM (active)
2,c1ccc2c(c1)CCCC2C1=NCCN1 (stereo unspecified),inactive
3,CCn1c2ccccc2c2cc(N)ccc21,inactive
4,CC1COC(=O)O1 (stereo unspecified),inactive
5,Cc1cccc([N+](=O)[O-])c1C(=O)O,inactive
6,CO[Si](OC)(OC)c1ccccc1,inactive
7,CCC(C)(Oc1ccc(C2(c3ccc(OC(C)(CC)C(=O)O)cc3)CCCCC2)cc1)C(=O)O (stereo unspecified),inactive
8,C#CC(C)(CC)OC(=O)c1ccccc1C(=O)O (stereo unspecified),inactive
9,O=C(OCc1ccccc1)c1ccc(O)cc1,inactive
10,NC(N)=NC(=O)Cc1c(Cl)cccc1Cl,inactive
11,O=Nc1ccc(Nc2ccccc2)cc1,inactive
12,CCCCN(CCO)CCCC,inactive
13,C/C=C/c1ccc(OCC)c(O)c1,inactive
14,C=C(C)C(=O)O,inactive
15,COC(c1ccccc1)(c1ccccc1)[C@H](Oc1nc(C)cc(C)n1)C(=O)O,inactive
16,Nc1cc(S(=O)(=O)O)cc2cc(S(=O)(=O)O)cc(O)c12,inactive
17,CCOc1ccc2c(c1)C(C)=CC(C)(C)N2,inactive
18,c1ccc2n[nH]nc2c1,9.5 µM (active) and inactive
19,CCCNC(C)C(=O)Nc1ccccc1C (stereo unspecified),inactive
